According to PubChem BioAssay AID652104 (National Center for Advancing Translational Sciences (NCATS), 2013):
The whole screen tested about 410,000 compounds, of which about 7,200 (1.8%) were called active. Not shown: some 7% with an inconclusive outcome. This is one part of a sample in which actives are shown more often than they occur. Calls come from the whole dose curve; as a rule, active = well fitted activation curve with a large enough effect; inconclusive = small, poorly fitted or top-dose-only effect, or another doubt; inactive = no such curve, though single readings can be large or run the other way.

Test: qHTS of TDP-43 Inhibitors; note: nearly all actives have a fitted effect of over 50% in size; for Growth rescue (activation): % of control where 0% means no effect
Details: TDP-43 expressing yeast growth rescue, BacTiter-Glo, 24 h; series mostly up to 46.1 µM
Excerpt: The goal of this project is to identify new chemical probes capable of reversing the toxicity associated with TDP-43 which is associated with frontotemporal lobar degeneration and amyotrophic lateral sclerosis. These compounds will provide a complementary approach to deciphering the tangled mechanisms of toxicity and protection that we have uncovered through genome-wide genetic screens and are beginning to uncover in a large-scale proteomics analysis with mass spectroscopy.
To this end, a miniaturized assay was developed to be screened against the Molecular Libraries Small Molecule Repository (MLSMR) to discover TDP-43 inhibitors. Please note that in the set-up this yeast-based assay compounds that inhibit as TDP-43, have a read-out as activators.
NIH Chemical Genomics Center [NCGC]
NIH Molecular Libraries Probe Centers Network [MLPCN]
Assay Submitter (PI): Susan Lindquist, Whitehead Institute/MIT
Dispense 2.5 microL yeast galactose medium per 1536-well plate, pin compound, dispense 2.5 microL TDP-43 expressing yeast in galactose medium at OD600=0.02 (pregrown in raffinose medium to mid-log phase) per well, incubate for 24 hr at 30 deg C, and cell growth will be measured using 5 microL of Bactiter/Glo reagent to entire plate and read using Luminescence Protocol in ViewLux.
Potency is the fitted concentration of half-maximal effect.

Potency, inactive:
CC(c1ccco1)N(C(=O)Nc1ccccc1)C1CCCCC1 (stereo not given), COc1ccc2ncc3c(-c4ccc(C)c(C)c4)nn(CC(=O)NC4CCCC4)c3c2c1, CN(C)c1ccc(C(CNS(=O)(=O)c2cc(F)ccc2F)N2CCOCC2)cc1 (stereo not given), COCCCNC(=O)c1c(NC(=O)c2cc(=O)c3cc(C)c(C)cc3o2)sc2c1CCCC2, O=C(c1ccccc1F)N1CCC(c2nc3c(nnn3Cc3cccc(F)c3)c(=O)[nH]2)CC1, O=S(=O)(NCCc1ccccc1)c1ccccc1, COc1ccccc1NC(=O)c1sc2nc(C)c(C(=O)Nc3ccc(Cl)cc3)c(-c3ccc(Br)cc3)c2c1N, CCN(CCCNC(=O)Cn1ncc2c([nH]c3ccccc32)c1=O)c1cccc(C)c1, CCOC(=O)C1CCN(c2ncnc3c2c(-c2ccccc2)cn3-c2cccc(C)c2)CC1, Cc1c(CCNC(=O)c2ccc(C(F)(F)F)cc2)sc2nc(-c3ccc(F)cc3)nn12, Cc1cc(/C=N/NC(N)=O)c(C)n1C1CCCCC1, COc1ccc(Br)cc1CN(C)CC(=O)Nc1cc([N+](=O)[O-])ccc1OC, Cc1ccc(Cl)cc1NC(=O)/C(C#N)=C\c1cn(Cc2ccc(F)cc2)c2ccccc12, COc1cccc(NC(=O)C2CCN(c3cc(C)nc4c(-c5ccc(Cl)cc5)c(C)nn34)CC2)c1, CC1C(=O)N(Cc2cn(Cc3ccco3)nn2)CCS(=O)(=O)N1Cc1ccc(-c2cccc(CO)c2)cc1 (stereo not given), CCOC(=O)c1ccc(NC(=O)Cn2cc(S(=O)(=O)Cc3ccccc3F)c3ccccc32)cc1, COc1ccc(OCC(=O)NCCS(=O)(=O)N2CCN(c3ccc(F)cc3)CC2)cc1, CCOc1ccc(C(=O)c2cn(Cc3ccccc3OC)c3ccc(F)cc3c2=O)cc1, CC1CCN(S(=O)(=O)c2ccc3c(ccn3CCC(=O)NCc3ccc(N(C)C)cc3)c2)CC1

Potency, active:
COc1ccc(/C(N)=N/OC(=O)CCCc2ccccc2)cc1 22.4 µM, CC(C)c1cccc(C(C)C)c1Nc1cn[nH]c1 3.98 µM, CCCCCCCCCCCCN1C(=O)CSC1c1cccnc1 (stereo not given) 20 µM, COc1ccc2c(c1)CCC/C2=N\OC(=O)c1ccccc1F 11.2 µM, Oc1ccc(-c2cccc(-c3ccc(O)cc3)c2)cc1 6.31 µM

Growth rescue (activation), inactive:
Cc1c(Cl)cccc1-c1ccc(CNCCCSc2nnnn2C)o1 0% [at 9.22 µM]
